16 molecules from PubChem BioAssay (EPA / NIEHS) can be followed below.

A short description of test [1]: ATG_E_Box_CIS: Attagene CIS-FACTORIAL HepG2 Assay for human Enhancer Box (E-box) (AID 2282936). Particulars: HepG2 E-box cis-reporter transcription, actives raise or lower the signal. A digest of the protocol: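 Measured 24 h post-dosing in HepG2 cells transfected with multiple cis-regulated reporter units, signal being reporter mRNA induction detected by fluorescent RT-PCR with capillary electrophoresis; gain or loss fitted against DMSO.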

The nature of test [2]: ATG_M_61_CIS: Attagene CIS-FACTORIAL HepG2 Assay for M61 Transcription Factor (Internal Marker) (AID 2282937). Particulars: HepG2 Attagene CIS-FACTORIAL M61 internal marker reporter; actives raise or lower the signal. The gist of the method:
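Human liver HepG2, transient MRTU transfection (cis promoter elements), 24 h compound. Total RNA → oligo(dT) RT → PCR → FAM label → HpaI → CE. Internal background marker; bidirectional fitting, DMSO = baseline.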

Test [3] in a line: ATG_EGR_CIS: Attagene CIS-FACTORIAL HepG2 Assay for human Early Growth Response 1 (EGR1) (AID 2282938). The following applies: HepG2 Attagene CIS-FACTORIAL EGR reporter mRNA; actives raise or lower the signal. The gist of the method: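 Transient transfection of human HepG2 with multiple cis-regulated reporter units, chemical exposure 24 h, total RNA isolated. Reverse transcription, PCR, fluorescent labelling and capillary electrophoresis quantify reporter transcripts; activity fitted bidirectionally against DMSO.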

The nature of test [4]: ATG_M_19_CIS: Attagene CIS-FACTORIAL HepG2 Assay for M19 Transcription Factor (Internal Marker) (AID 2282939). The following applies: HepG2 Attagene CIS-FACTORIAL M19 internal marker reporter; actives raise or lower the signal. The gist of the method: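 Chemical-treated HepG2 (24 h) with MRTU constructs; reporter transcripts detected by fluorescent RT-PCR fragment analysis on capillary electrophoresis. Internal background marker, DMSO as baseline.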

Test [5] is described as follows: ATG_Ets_CIS: Attagene CIS-FACTORIAL HepG2 Assay for human Erythroblast Transformation Specific (ETS) (AID 2282941). The following applies: HepG2 ETS cis-reporter transcription, actives raise or lower the signal. The gist of the method: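 Bidirectional fit versus DMSO of reporter mRNA signal, detected by RT-PCR and capillary electrophoresis in HepG2 cells transiently transfected with cis-element reporters and dosed 24 h.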

The target of test [6] is Hepatocyte nuclear factor 3-beta (Homo sapiens) (UniProt Q9Y261). Nature of the test: ATG_FoxA2_CIS: Attagene CIS-FACTORIAL HepG2 Assay for human Forkhead box A2 (FOXA2) (AID 2282942). Particulars: HepG2 cis-reporter transcription factor activity, 24 h; actives raise or lower the signal. A digest of the protocol: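 Transient MRTU transfection of HepG2 liver cells; 24 h treatment; total RNA → oligo(dT) RT → PCR → FAM primer extension → HpaI cut → CE. Bidirectional fit vs DMSO.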
Hepatocyte nuclear factor 3-beta (Homo sapiens), sequence (Q9Y261 whole entry, looked up): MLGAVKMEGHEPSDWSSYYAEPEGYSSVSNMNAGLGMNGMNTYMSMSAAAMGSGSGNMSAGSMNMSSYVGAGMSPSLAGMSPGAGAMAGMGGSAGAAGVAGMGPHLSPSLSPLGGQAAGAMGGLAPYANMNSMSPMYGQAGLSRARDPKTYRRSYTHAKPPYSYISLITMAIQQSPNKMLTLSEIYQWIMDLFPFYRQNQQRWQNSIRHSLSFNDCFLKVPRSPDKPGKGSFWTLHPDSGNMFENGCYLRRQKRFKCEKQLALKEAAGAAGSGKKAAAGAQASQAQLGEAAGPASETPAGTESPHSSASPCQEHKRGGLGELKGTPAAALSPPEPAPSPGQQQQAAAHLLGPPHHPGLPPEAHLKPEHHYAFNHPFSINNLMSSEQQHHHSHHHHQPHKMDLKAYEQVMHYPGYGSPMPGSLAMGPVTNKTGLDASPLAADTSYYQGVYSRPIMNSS

Test [7] can be described thus: ATG_GATA_CIS: Attagene CIS-FACTORIAL HepG2 Assay for human GATA Binding Protein (AID 2282944). Particulars: HepG2 GATA cis-element reporter, Attagene multiplex mRNA; actives raise or lower the signal. A digest of the protocol: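 Transfected cis-reporter HepG2 cells were treated with chemicals for 24 hours. Total RNA was then converted to cDNA, amplified with reporter-specific primers and analysed by fluorescent capillary electrophoresis, using DMSO-treated wells as baseline.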

Test [8] is described as follows: ATG_GLI_CIS: Attagene CIS-FACTORIAL HepG2 Assay for human Zinc Finger Protein GLI1 (AID 2282945). The following applies: HepG2, Attagene cis-factorial reporter mRNA, GLI element; actives raise or lower the signal. A digest of the protocol:
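HepG2 cells transiently transfected with cis-promoter multiplexed reporter units report endogenous transcription factor activity. After 24 h chemical exposure, reporter mRNA was quantified by RT-PCR, 6-FAM labelling, HpaI digestion and capillary electrophoresis, with bidirectional fitting against DMSO.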

Test [9] addresses Bile acid receptor (Homo sapiens) (UniProt Q96RI1). Briefly: ATG_IR1_CIS: Attagene CIS-FACTORIAL HepG2 Assay for human Nuclear Receptor Subfamily 1 Group H Member 4 (NR1H4), IR1 submotif (AID 2282946). The following applies: IR1 reporter transcription, actives raise or lower the signal. The gist of the method: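 Readout: reporter transcript levels by RT-PCR with fluorescent capillary electrophoresis, from HepG2 cells transiently transfected with multiplexed cis-regulated reporters and dosed 24 h. Gain- or loss-of-signal fitted versus DMSO negative control.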

Test [10] is described as follows: ATG_FoxO_CIS: Attagene CIS-FACTORIAL HepG2 Assay for human Forkhead box O (FoxO) (AID 2282943). The following applies: HepG2 Attagene cis-reporter, FoxO element, mRNA; actives raise or lower the signal. The gist of the method:
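Values reflect reporter mRNA induction or loss in HepG2 cells 24 h post-dosing, fitted bidirectionally with DMSO as negative control and baseline. Detection used RT-PCR and fluorescence capillary electrophoresis.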

Some structures have more than one record in an assay (separate samples or runs), and their calls can disagree. Active and inactive are the calls of the source. The calls were made as follows: active = hit-call score of the fitted dose curve at least 0.9, where 1 is the maximum; inactive = score below 0.9.

Bile acid receptor (Homo sapiens), sequence (Q96RI1 whole entry, looked up): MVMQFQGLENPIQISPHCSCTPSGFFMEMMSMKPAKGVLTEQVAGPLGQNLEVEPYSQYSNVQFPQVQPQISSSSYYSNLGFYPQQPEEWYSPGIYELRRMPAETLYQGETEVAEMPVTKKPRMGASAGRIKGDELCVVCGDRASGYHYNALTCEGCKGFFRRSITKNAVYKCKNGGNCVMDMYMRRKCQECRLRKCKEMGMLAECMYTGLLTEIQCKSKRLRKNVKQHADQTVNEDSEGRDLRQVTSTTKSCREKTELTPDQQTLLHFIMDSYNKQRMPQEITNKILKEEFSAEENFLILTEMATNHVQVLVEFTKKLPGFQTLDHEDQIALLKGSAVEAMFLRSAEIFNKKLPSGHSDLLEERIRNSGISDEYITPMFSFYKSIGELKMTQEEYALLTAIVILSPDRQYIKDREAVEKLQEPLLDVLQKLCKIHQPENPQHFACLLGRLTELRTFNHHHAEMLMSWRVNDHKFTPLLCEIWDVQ

As for `CN1COCN(Cc2cnc(Cl)s2)C1=N[N+](=O)[O-]`, the result in test [1], in [2], in [3], in test [4], in test [5] and in [6] was inactive. Further, the molecule was called inactive in test [7], in test [8] and in test [9].

In the case of `CCOP(=O)(NC(C)C)Oc1ccc(SC)c(C)c1` (centres undefined), the outcome in test [1], in [2], in [3], in [4], in test [5] and in test [6] was inactive. Further, the result in test [10], in test [7] and in [9] was inactive.

For the molecule `CSc1nc(NC(C)C)nc(NC(C)C)n1`, the result in test [1], in test [2], in test [3], in [4], in test [5] and in test [6] was inactive. Moreover, the molecule was called inactive in [10] and in [7].

Consider `CC(C)[C@H](C(=O)O[C@H](C#N)c1cccc(Oc2ccccc2)c1)c1ccc(Cl)cc1`, for which the outcome in test [1], in [2], in test [3], in [4], in [5] and in [6] was inactive. In [7], the molecule was called inactive.

`CN(C)[C@@H]1C(=O)C(C(N)=O)=C(O)[C@@]2(O)C(=O)C3=C(O)c4c(O)cccc4[C@@](C)(O)[C@H]3[C@H](O)[C@@H]12`: the result in [1], in test [2], in test [3], in test [4], in [5] and in [6] was inactive. For the same molecule, the molecule was classed as inactive in test [7] and in [8].

On to `COc1cccc(C(=O)NN(C(=O)c2cc(C)cc(C)c2)C(C)(C)C)c1C`, for which the outcome in [1], in [2], in test [3], in test [4], in test [5] and in test [6] was inactive. Moreover, the result in [7], in [8] and in [9] was inactive.

As for `Cc1nn(-c2cc(NS(C)(=O)=O)c(Cl)cc2Cl)c(=O)n1C(F)F`, the result in test [1], in test [2], in test [3], in test [4], in test [5] and in test [6] was inactive. Moreover, the outcome in [7] was inactive.

Regarding `O=[N+]([O-])c1cc(C(F)(F)F)c(Cl)c([N+](=O)[O-])c1Nc1ncc(C(F)(F)F)cc1Cl`, the call in test [2], in test [3], in test [4], in test [5], in test [6] and in test [10] was inactive. For the same molecule, the molecule was called inactive in test [7], in test [8] and in [9]. Further, the figures for the concentration at half-maximal activity (AC50) in test [6] and in test [9] were 20 µM (active) and 12.9 µM (active), respectively.

As to `CNc1cnn(-c2cccc(C(F)(F)F)c2)c(=O)c1Cl`, the outcome in [1], in test [2], in test [3], in [4], in [5] and in test [6] was inactive. Also, the molecule was classed as inactive in [10], in test [7] and in test [9].

With `CNC(=O)ON=C(C)SC`, the result in test [1], in test [2], in test [3], in test [4], in test [5] and in test [6] was inactive. The molecule was classed as inactive in test [7] and in test [8].

For `CCCSP(=O)(OCC)Oc1ccc(Br)cc1Cl` (centres undefined), the outcome in [1], in test [2], in test [3], in test [4], in test [5] and in test [6] was inactive. For the same molecule, the molecule was called inactive in [7], in [8] and in [9].

In the case of `CON=C(C(=O)OC)c1ccccc1CON=C(C)c1cccc(C(F)(F)F)c1`, the AC50 in [1] was 12.5 µM (active). The outcome in [2], in test [3], in test [4], in test [5], in [6] and in test [7] was inactive. Moreover, the outcome in test [8] was inactive.

Consider `O=C(O)c1cc(Oc2ccc(C(F)(F)F)cc2Cl)ccc1[N+](=O)[O-]`, for which the result in test [1], in test [2], in test [3], in [4], in test [5] and in [6] was inactive. In [7], the molecule was classed as inactive.

As for `COP(=O)(OC)SCn1c(=O)oc2cc(Cl)cnc21`, the result in test [1], in [2], in test [3], in [4], in [5] and in [6] was inactive. Further, the call in [7] and in test [8] was inactive.

For the molecule `CCOP(=S)(Oc1cnc(C(C)(C)C)nc1)OC(C)C` (centres undefined), the figures for the AC50 in test [1], in test [3] and in test [8] were 27 µM (active), 19.3 µM (active) and 50 µM (active), respectively. Further, the molecule was called inactive in test [2], in test [4], in [5], in test [6] and in [7].

Regarding `CCOP(=O)(OCC)Oc1cc(C)nc(C(C)C)n1`, the outcome in test [1], in [2], in [3], in test [4], in test [5] and in test [6] was inactive. The molecule was classed as inactive in test [7], in [8] and in test [9].

By AC50 is commonly meant the concentration at which the activity in the assay is half-maximal.
